Several values for one entry are separate records, joined by “and”; a condition that tells them apart may be missing. Equal entries are not always repeated. About 79,000 compounds went through this panel and 15% of them were active in at least one assay; those are over-represented in the sample as a whole. Unmarked numbers belong to inactive results. Activity calls are given as the source filed them. No stated cut-off is given here; in the data, active means growth inhibition above about 70%; inactive means the rest.
experiment: NCI Yeast Anticancer Drug Screen. Data for the CLN2oe strain (AID 163);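 further: 0% = growth of vehicle-only control cultures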; conditions: S. cerevisiae CLN2oe strain, at 3.7 µM, stronger effect = higher value
In short: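 Inhibition relative to vehicle-treated yeast is reported. Cells: strain with genetic alteration in cell-cycle control, grown with compound.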

| SMILES | growth inhibition |
| --- | --- |
| C=C[C@H]1CN2CC[C@H]1C[C@@H]2[C@@H](O)c1ccnc2ccccc12 | 2% |
| O=c1c2ccccc2[se]n1-c1cccnc1 | 21% |
| CC12CCC(C1)C(C)(C)C2OC(=O)c1ccccc1N (stereo not drawn) | -2% |
| OC1(c2ccccc2)CC2CCC(C1)N2CCCC(O)(c1ccccc1)c1ccccc1 (stereo not drawn) | -5% |
| COC(=O)C(F)C(Br)C(=O)OC (stereo not drawn) | 91% (active) |
| CCCCCCCCCC[Se]C#N | 0% |
| CNCC(O)c1ccc(O)c(O)c1.[Pt].c1ccc([PH+](c2ccccc2)c2ccccc2)cc1.c1ccc([PH+](c2ccccc2)c2ccccc2)cc1 | -8% |
| CC1CC(C)CC(C)C(O)/C(C#N)=C/C=C/CC(C2CCCC2C(=O)O)OC(=O)CC(O)C(C)C1 (stereo not drawn) | 96% (active) |

same assay, conditions: S. cerevisiae CLN2oe strain, at 11.0 µM, stronger effect = higher value

| SMILES | growth inhibition |
| --- | --- |
| C=C[C@H]1CN2CC[C@H]1C[C@@H]2[C@@H](O)c1ccnc2ccccc12 | 3% |
| O=c1c2ccccc2[se]n1-c1cccnc1 | 58% |
| CC12CCC(C1)C(C)(C)C2OC(=O)c1ccccc1N (stereo not drawn) | -3% |
| OC1(c2ccccc2)CC2CCC(C1)N2CCCC(O)(c1ccccc1)c1ccccc1 (stereo not drawn) | -2% |
| COC(=O)C(F)C(Br)C(=O)OC (stereo not drawn) | 97% (active) |
| CCCCCCCCCC[Se]C#N | -4% |
| CNCC(O)c1ccc(O)c(O)c1.[Pt].c1ccc([PH+](c2ccccc2)c2ccccc2)cc1.c1ccc([PH+](c2ccccc2)c2ccccc2)cc1 | 3% |
| CC1CC(C)CC(C)C(O)/C(C#N)=C/C=C/CC(C2CCCC2C(=O)O)OC(=O)CC(O)C(C)C1 (stereo not drawn) | 97% (active) |

same assay, conditions: S. cerevisiae CLN2oe strain, at 33.0 µM, stronger effect = higher value

| SMILES | growth inhibition |
| --- | --- |
| C=C[C@H]1CN2CC[C@H]1C[C@@H]2[C@@H](O)c1ccnc2ccccc12 | 5% |
| O=c1c2ccccc2[se]n1-c1cccnc1 | 84% (active) |
| CC12CCC(C1)C(C)(C)C2OC(=O)c1ccccc1N (stereo not drawn) | 14% |
| OC1(c2ccccc2)CC2CCC(C1)N2CCCC(O)(c1ccccc1)c1ccccc1 (stereo not drawn) | 12% |
| COC(=O)C(F)C(Br)C(=O)OC (stereo not drawn) | 98% (active) |
| CCCCCCCCCC[Se]C#N | -7% |
| CNCC(O)c1ccc(O)c(O)c1.[Pt].c1ccc([PH+](c2ccccc2)c2ccccc2)cc1.c1ccc([PH+](c2ccccc2)c2ccccc2)cc1 | 93% (active) |
| CC1CC(C)CC(C)C(O)/C(C#N)=C/C=C/CC(C2CCCC2C(=O)O)OC(=O)CC(O)C(C)C1 (stereo not drawn) | 97% (active) |

same assay, conditions: S. cerevisiae CLN2oe strain, at 100.0 µM, stronger effect = higher value

| SMILES | growth inhibition |
| --- | --- |
| C=C[C@H]1CN2CC[C@H]1C[C@@H]2[C@@H](O)c1ccnc2ccccc12 | 2% |
| O=c1c2ccccc2[se]n1-c1cccnc1 | 83% (active) |
| CC12CCC(C1)C(C)(C)C2OC(=O)c1ccccc1N (stereo not drawn) | 61% |
| OC1(c2ccccc2)CC2CCC(C1)N2CCCC(O)(c1ccccc1)c1ccccc1 (stereo not drawn) | 49% |
| COC(=O)C(F)C(Br)C(=O)OC (stereo not drawn) | 100% (active) |
| CCCCCCCCCC[Se]C#N | -3% |
| CNCC(O)c1ccc(O)c(O)c1.[Pt].c1ccc([PH+](c2ccccc2)c2ccccc2)cc1.c1ccc([PH+](c2ccccc2)c2ccccc2)cc1 | 96% (active) |
| CC1CC(C)CC(C)C(O)/C(C#N)=C/C=C/CC(C2CCCC2C(=O)O)OC(=O)CC(O)C(C)C1 (stereo not drawn) | 97% (active) |

experiment: NCI Yeast Anticancer Drug Screen. Data for the cln2 rad14 strain (AID 165);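 further: 0% = growth equal to vehicle treated cultures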; conditions: S. cerevisiae cln2 rad14 strain, at 5.0 µM (retest, dose inferred, filed as 0.5), stronger effect = higher value
In short: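 Each compound was tested on cln2 rad14 yeast. Inhibition of growth was calculated against vehicle-exposed controls.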

| SMILES | growth inhibition |
| --- | --- |
| COC(COC(N)=O)C1=C(N2CC2)C(=O)C(C)=C(N2CC2)C1=O (stereo not drawn) | 40% |
| Cc1nc(Cl)c(CBr)c(Cl)n1 | 40% |
| C[n+]1[se]nc2cc(C(=O)c3ccccc3)ccc21 (tested in a mixture with another compound) | 96% (active) |
| O=C(O)c1ccccc1.[Ag] | 36% and 39% |
| CC(C)(Br)C(=O)C(Br)Br | 95% (active) |
| COC1(OC)C(Cl)=C(Cl)C(Cl)=C1Cl | 0% |
| C=C[C@H]1CN2CC[C@H]1C[C@@H]2[C@@H](O)c1ccnc2ccccc12 | 44% |
| [C-]#[O+].[C-]#[O+].[Ir].[O-]c1ccc2ccccc2c1N=Nc1ccccc1 | -2% |
| O=C(Nc1ccccc1)OC(C[N+](=O)[O-])C(Cl)(Cl)Cl (stereo not drawn) | 10% |
| O=c1c2ccccc2[se]n1-c1cccnc1 | 9% |
| CC12CCC(C1)C(C)(C)C2OC(=O)c1ccccc1N (stereo not drawn) | -2% |
| CC(=O)[O][Hg][c]1cc2c(cc1O)Cc1cc([N+](=O)[O-])ccc1-2 | 76% (active) |
| OC1(c2ccccc2)CC2CCC(C1)N2CCCC(O)(c1ccccc1)c1ccccc1 (stereo not drawn) | 1% |
| ClC1=C(Cl)C(Cl)(Cl)SS1 | 100% (active) |
| COC(=O)C(F)C(Br)C(=O)OC (stereo not drawn) | 5% |
| c1ccc2c(NCCCCCCNc3c4ccccc4nc4ccccc34)c3ccccc3nc2c1 | 20% |
| c1ccc2c(NCCCCCCCCNc3c4ccccc4nc4ccccc34)c3ccccc3nc2c1 | 44% |
| CN(Cc1ccccc1)CC(O)c1ccc(Cl)cc1 (stereo not drawn) | 3% |

| SMILES | growth inhibition |
| --- | --- |
| Br[C](Br)(Br)[Hg][c]1ccccc1 | 99% (active) |
| Cc1cc(N=Nc2ccccc2C)ccc1N | 41% and 20% |
| C/C(=N\N=C(/[Se])N1CC2CCC(CC2)C1)c1ccccn1 | 32% |
| CCCCCCCCCC[Se]C#N | 15% |
| CCN(CC)CC.CCOc1ccc(NC(=O)N=C=[N-])cc1.[CH-]1CCCCC1.[CH-]1CCCCC1.[CH-]1CCCCC1.[Cl-].[Sn+4] | 99% (active) |
| Cc1cc(N(C)C)c2ccccc2[n+]1CCCCCCCCCC[n+]1c(C)cc(N(C)C)c2ccccc21 | 87% (active) |
| CCC[CH2][Sn]1([CH2]CCC)[O]CC(CN2CCCC2)[O]1 (stereo not drawn) | 26% |
| N#Cc1ccc([Se]c2ccccc2)cc1 | 33% |
| O=c1ssc(Cl)c1Cl | 93% (active) |
| Nc1nc(N)c(-c2ccc(Cl)c(Cl)c2)c(CP(Cl)(Cl)(Cl)Br)n1 | 0% |
| Cc1ccc(P(c2ccc(C)cc2)c2ccc(C)cc2)cc1 | 69% |
| O=C(O)c1ccccc1[Se][Se]c1ccccc1C(=O)O | 31% |
| CC1CC(C)CC(C)C(O)/C(C#N)=C/C=C/CC(C2CCCC2C(=O)O)OC(=O)CC(O)C(C)C1 (stereo not drawn) | 8% |
| CCC[CH2][Pb]([Cl])([CH2]CCC)[CH2]CCC | 98% (active) |
| CNC(Cc1ccccc1)c1ccc(OC)c(OC)c1 (stereo not drawn) | 18% |
| CC1C(=O)OCC1(C)O (stereo not drawn) | 1% |
| O=C(Nc1ccccc1)c1cc([N+](=O)[O-])ccc1O | -2% |
| N=P(c1ccccc1)(c1ccccc1)c1ccccc1 (tested in a mixture with another compound) | -3% |
